# Reference: PubChem BioAssay (EPA / NIEHS)
# Values joined by “and” are separate entries in the source; they are usually repeats but may differ in a detail not shown here. Equal values may be shown once. Inconclusive results are not listed. Active and inactive are the calls of the source. How the source made its calls, unless noted: active means hit-call score of the fitted dose curve at least 0.9, where 1 is the maximum; inconclusive means response in the unintended direction; inactive means score below 0.9.
# Columns and labels:
# [1] = molecular target: Peroxisome proliferator-activated receptor gamma (Homo sapiens) (UniProt P37231); test: NVS_NR_hPPARg: NovaScreen (NVS) Nuclear Receptor Binding Assay for human Peroxisome Proliferator-activated Receptor gamma (PPARg) (AID 2283370)
# How it was run: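 Fluorescence polarization readout of ligand binding to extracted human PPARg, measured at 2 h. Duplicate single-point screen at 25 uM, then concentration-series retesting; activity defined as signal loss versus DMSO.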
# [2] = molecular target: Agonist Androgen Response Element (ARE), AR (gene 367) (UniProt P10275); test: OT_AR_ARELUC_AG_1440: Odyssey Thera (OT) 24-hour CHO-K1 Luciferase Assay for Agonist Androgen Response Element (ARE) (AID 2283379)
# How it was run: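 Luminescence increase above DMSO, read after a 24 h compound treatment of CHO-K1 cells expressing an androgen response element luciferase reporter, gives the single primary endpoint; concentration-response fitting used the positive direction.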
# [3] = molecular target: Estrogen receptor beta (Homo sapiens) (UniProt Q92731); test: OT_ER_ERbERb_1440: Odyssey Thera (OT) 24-hour HEK293T Protein-Complementation Assay for Estrogen Receptor-beta/-beta Homodimer (AID 2283380);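 further: fluorescence gain from ER beta LBD homodimer complementation read by laser scanning cytometry; scored as signal increase over DMSO baseline for both agonists and antagonists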
# How it was run: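 HEK293T cells stably expressing human ER-beta LBD (aa 310-547) PCA homodimer pair, dosed 24 h; formaldehyde-fixed, Draq5-stained. Readout: increase in nuclear (agonist) or nuclear plus cytoplasmic (antagonist) fluorescence intensity versus DMSO, gain-of-signal fitting.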
# [4] = molecular target: Estrogen receptor (Homo sapiens) (UniProt P03372); test: OT_ERa_GFPERaERE_0480: Odyssey Thera (OT) 8-hour HeLa Transcription Induction Assay for Estrogen Receptor (AID 2283381; active means hit-call score of the fitted dose curve at least 0.9, where 1 is the maximum; inactive means score below 0.9)
# How it was run: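 Fluorescence microscopy with high-content image analysis measures ERE-driven GFP induction in HeLa cells at 8 h post-dose. Increases fitted against DMSO baseline.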
# [5] = molecular target: Estrogen receptor (Homo sapiens) (UniProt P03372); test: OT_ERa_GFPERaERE_0120: Odyssey Thera (OT) 2-hour HeLa Transcription Induction Assay for Estrogen Receptor (AID 2283382)
# How it was run: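 Fluorescence-microscopy images of the GFP-ERα/ERE reporter, scored by high-content image algorithms, give the readout. HeLa exposure lasted 2 h, and only signal increase over DMSO was fitted.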
# [6] = molecular target: Retinoic acid receptor RXR-alpha (Homo sapiens) (UniProt P19793); test: OT_NURR1_NURR1RXRa_0480: Odyssey Thera (OT) 8-hour HEK293T Protein Complementation Assay for Nurr1/retinoid X receptor (RXR) (AID 2283385)
# How it was run: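 Interaction of Nurr1 with RXRα read as reconstituted reporter fluorescence in a HEK293T fragment-complementation system, 8 h post-treatment; increase over DMSO baseline analysed.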
# [7] = molecular target: Peroxisome proliferator-activated receptor gamma (Homo sapiens) (UniProt P37231); test: OT_PPARg_PPARgSRC1_0480: Odyssey Thera (OT) 8-hour Protein-Complementation Assay for Peroxisome Proliferator-activated Receptor Gamma / SRC-1 Co-activator (AID 2283387);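 further: nuclear to cytoplasmic split Venus YFP fluorescence ratio reporting PPARg SRC-1 interaction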
# How it was run: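 Read-out: 488 nm N/C fluorescence ratio from complemented Venus YFP fragments, ≥350 cells per image, gain-of-signal fitted against DMSO baseline. Fusions of PPARg/SRC-1 with IFP1/IFP2 expressed transiently in HEK293T; compounds applied 8 h.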
# [8] = molecular target: mouse Estrogen Receptor alpha (Era), Esr1 (gene 13982) (UniProt P19785); test: NVS_NR_mERa: NovaScreen (NVS) Nuclear Receptor Binding Assay for mouse Estrogen Receptor alpha (Era) (AID 2283378);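 further: hit means loss of bound radioligand signal relative to DMSO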
# How it was run: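 Filter radiodetection of radioligand displacement from extracted receptor protein, measured 18 h post-dose. Single 25 uM concentration in duplicate initially, with concentration-series follow-up. Binding loss fitted relative to DMSO.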
# [9] = molecular target: human Adenosine Transporter (Adot), SLC29A1 (gene 2030) (UniProt Q99808); test: NVS_TR_hAdoT: NovaScreen (NVS) Transporter Assay for human Adenosine Transporter (Adot) (AID 2283368)
# How it was run: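 Binding displacement on U937 extracted protein, read 1 h post-dose by filtration and scintillation counting. Primary duplicate test at 25 uM, then singleton concentration series with 50 uM top; DMSO baseline.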
# [10] = test system: guinea pig Dopamine Transporter (DAT), gene 100714898; test: NVS_TR_gDAT: NovaScreen (NVS) Transporter Assay for guinea pig Dopamine Transporter (DAT) (AID 2283369);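 further: active compounds lower bound radioligand signal relative to DMSO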
# How it was run: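 Radioligand displacement on membranes from guinea pig striatum, 2 h exposure, bound label counted by filtration and scintillation. Tested at 25 uM in duplicate, then actives in concentration series to 50 uM; DMSO as negative control.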
# [11] = molecular target: human Serotonin Transporter (SERT), SLC6A4 (gene 6532) (UniProt P31645); test: NVS_TR_hSERT: NovaScreen (NVS) Transporter Assay for human Serotonin Transporter (SERT) (AID 2283372)
# How it was run: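 Human platelet membrane preparation; displacement of radioligand from serotonin transporter measured after 1 h by filtration and scintillation counting. Single 25 uM duplicate screen, then concentration series for actives, with DMSO as negative baseline.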
# [12] = test system: rat Norepinephrine Transporter (NET), gene 83511; test: NVS_TR_rNET: NovaScreen (NVS) Transporter Assay for rat Norepinephrine Transporter (NET) (AID 2283373)
# How it was run: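 Competitive radioligand displacement at the rat NET using forebrain membrane preparations, 1 h incubation, filter-based scintillation readout. Primary testing in duplicate at a single 25 uM concentration; confirmed actives retested across concentrations.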
# [13] = molecular target: human Dopamine Transporter (DAT), SLC6A3 (gene 6531) (UniProt Q01959); test: NVS_TR_hDAT: NovaScreen (NVS) Transporter Assay for human Dopamine Transporter (DAT) (AID 2283374);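 further: activity means loss of bound radioligand signal relative to DMSO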
# How it was run: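 Extracted human SLC6A3 protein incubated 1 h with radioligand and test chemical; bound fraction separated on filters and counted. Single 25 uM duplicate screen preceded concentration-response follow-up; positive and negative controls on every plate.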
# [14] = molecular target: rat Serotonin Transporter (SERT), Slc6a4 (gene 25553) (UniProt P31652); test: NVS_TR_rSERT: NovaScreen (NVS) Transporter Assay for rat Serotonin Transporter (SERT) (AID 2283375)
# How it was run: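 Radioligand binding with competitive displacement on rat forebrain membrane preparations, counted by filtration and scintillation after 1 h. Primary single-point duplicates at 25 uM; active chemicals followed up in concentration-response. DMSO served as baseline.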
# [15] = molecular target: Norway rat Vesicular Monoamine Transporter (VMAT2), neurotransmitter transporter, Slc18a2 (gene 25549) (UniProt Q01827); test: NVS_TR_rVMAT2: NovaScreen (NVS) Transporter Assay for Norway rat Vesicular Monoamine Transporter (VMAT2), neurotransmitter transporter (AID 2283376);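 further: actives lower the bound radioligand signal below the DMSO level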
# How it was run: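 Binding endpoint from rat forebrain tissue, cell-free; 1 h incubation; filtered radioligand counted; 25 uM duplicate primary then dose series; DMSO negative control.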
# [16] = molecular target: human Norepinephrine Transporter (NET), SLC6A2 (gene 6530) (UniProt P23975); test: NVS_TR_hNET: NovaScreen (NVS) Transporter Assay for human Norepinephrine Transporter (NET) (AID 2283377);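 further: cell-free membrane protein extracted from CHO cells expressing human NET; displacement of radioligand from human NET seen as loss of scintillation signal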
# How it was run: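 In this cell-free binding screen, chemicals at 25 uM (duplicate) compete with a radioligand for CHO-derived human NET over 1 hour, with filter-based radiodetection.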
# [17] = molecular target: Bile acid receptor (Homo sapiens) (UniProt Q96RI1); test: OT_FXR_FXRSRC1_1440: Odyssey Thera (OT) 24-hour HEK293T Protein-Complementation Assay for Farnesoid X receptor/SRC-1 Co-activator (AID 2283384)
# How it was run: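 Protein-fragment complementation: FXR and SRC-1 fused to reporter fragments that reassemble on interaction, read by fluorescence intensity. Human HEK293T cells measured 24 h post-dose; positive-direction fit versus DMSO.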
# [18] = molecular target: Bile acid receptor (Homo sapiens) (UniProt Q96RI1); test: OT_FXR_FXRSRC1_0480: Odyssey Thera (OT) 8-hour HEK293T Protein-Complementation Assay for Farnesoid X receptor/SRC-1 Co-activator (AID 2283383)
# How it was run: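 Binding of FXR to coactivator SRC-1 was read as fluorescence from a reconstituted split reporter in HEK293T cells, 8 h after chemical addition. Only increases in signal versus DMSO were fit.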
# Sequence of human Norepinephrine Transporter (NET), SLC6A2 (gene 6530) (P23975 whole entry, looked up): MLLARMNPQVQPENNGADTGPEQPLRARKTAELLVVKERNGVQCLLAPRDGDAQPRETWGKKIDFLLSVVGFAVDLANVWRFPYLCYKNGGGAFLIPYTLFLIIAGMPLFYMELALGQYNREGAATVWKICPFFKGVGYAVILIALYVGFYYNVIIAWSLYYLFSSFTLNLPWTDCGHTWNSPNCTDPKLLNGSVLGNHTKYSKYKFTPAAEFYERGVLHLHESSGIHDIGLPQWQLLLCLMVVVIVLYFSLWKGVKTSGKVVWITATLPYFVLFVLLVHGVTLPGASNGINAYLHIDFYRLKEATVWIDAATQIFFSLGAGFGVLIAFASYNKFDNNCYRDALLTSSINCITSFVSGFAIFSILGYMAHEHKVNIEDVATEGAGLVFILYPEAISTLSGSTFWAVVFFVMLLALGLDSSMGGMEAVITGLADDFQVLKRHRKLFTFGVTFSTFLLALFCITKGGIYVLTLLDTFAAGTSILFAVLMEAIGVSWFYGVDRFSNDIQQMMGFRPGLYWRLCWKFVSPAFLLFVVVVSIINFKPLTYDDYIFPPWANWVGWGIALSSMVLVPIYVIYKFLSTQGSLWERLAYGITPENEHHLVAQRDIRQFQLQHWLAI
# Sequence of Estrogen receptor (Homo sapiens) (P03372 whole entry, looked up): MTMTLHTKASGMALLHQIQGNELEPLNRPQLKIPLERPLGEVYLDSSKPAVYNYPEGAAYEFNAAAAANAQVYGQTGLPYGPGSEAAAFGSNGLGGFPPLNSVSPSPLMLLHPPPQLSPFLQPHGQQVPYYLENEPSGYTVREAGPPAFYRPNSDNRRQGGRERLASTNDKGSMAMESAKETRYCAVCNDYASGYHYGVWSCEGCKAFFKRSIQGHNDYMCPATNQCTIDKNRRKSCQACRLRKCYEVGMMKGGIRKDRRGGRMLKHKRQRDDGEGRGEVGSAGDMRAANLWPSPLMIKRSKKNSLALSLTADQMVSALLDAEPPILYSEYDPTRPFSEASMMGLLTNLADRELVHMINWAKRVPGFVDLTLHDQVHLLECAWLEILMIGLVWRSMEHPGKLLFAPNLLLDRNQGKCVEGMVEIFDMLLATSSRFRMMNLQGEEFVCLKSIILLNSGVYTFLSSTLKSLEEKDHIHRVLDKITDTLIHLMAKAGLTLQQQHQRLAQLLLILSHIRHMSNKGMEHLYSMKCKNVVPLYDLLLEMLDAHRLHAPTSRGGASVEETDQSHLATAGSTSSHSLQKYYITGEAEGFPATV
# Sequence of human Adenosine Transporter (Adot), SLC29A1 (gene 2030) (Q99808 whole entry, looked up): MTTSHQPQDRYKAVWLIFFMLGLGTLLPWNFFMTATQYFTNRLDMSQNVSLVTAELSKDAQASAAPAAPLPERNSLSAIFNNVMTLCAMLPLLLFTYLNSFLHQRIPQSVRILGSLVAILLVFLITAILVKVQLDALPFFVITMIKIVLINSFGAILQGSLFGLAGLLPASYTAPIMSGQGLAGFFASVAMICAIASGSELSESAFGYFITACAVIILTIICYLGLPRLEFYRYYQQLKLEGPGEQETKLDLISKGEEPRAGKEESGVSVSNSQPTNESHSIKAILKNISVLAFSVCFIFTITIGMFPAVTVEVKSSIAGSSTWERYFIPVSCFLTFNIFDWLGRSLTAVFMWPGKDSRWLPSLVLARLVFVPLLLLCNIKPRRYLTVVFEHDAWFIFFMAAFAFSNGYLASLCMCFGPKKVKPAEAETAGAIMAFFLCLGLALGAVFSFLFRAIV
# Sequence of mouse Estrogen Receptor alpha (Era), Esr1 (gene 13982) (P19785 whole entry, looked up): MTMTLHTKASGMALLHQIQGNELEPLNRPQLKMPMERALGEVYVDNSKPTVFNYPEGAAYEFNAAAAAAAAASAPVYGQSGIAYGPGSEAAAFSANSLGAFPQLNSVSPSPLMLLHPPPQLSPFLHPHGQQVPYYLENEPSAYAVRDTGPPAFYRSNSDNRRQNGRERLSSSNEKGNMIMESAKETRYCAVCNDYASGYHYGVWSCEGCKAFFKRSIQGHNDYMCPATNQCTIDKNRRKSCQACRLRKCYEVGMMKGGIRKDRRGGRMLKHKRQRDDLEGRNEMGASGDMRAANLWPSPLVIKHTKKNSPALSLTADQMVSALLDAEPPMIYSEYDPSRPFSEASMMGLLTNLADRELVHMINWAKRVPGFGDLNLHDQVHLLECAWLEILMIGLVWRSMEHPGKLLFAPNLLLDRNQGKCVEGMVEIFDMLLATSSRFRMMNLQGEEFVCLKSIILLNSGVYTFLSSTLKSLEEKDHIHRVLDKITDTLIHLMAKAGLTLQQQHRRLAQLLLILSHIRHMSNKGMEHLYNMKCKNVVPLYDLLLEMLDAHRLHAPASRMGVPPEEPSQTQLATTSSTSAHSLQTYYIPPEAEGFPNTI
# Sequence of Bile acid receptor (Homo sapiens) (Q96RI1 whole entry, looked up, the tested form may be a part): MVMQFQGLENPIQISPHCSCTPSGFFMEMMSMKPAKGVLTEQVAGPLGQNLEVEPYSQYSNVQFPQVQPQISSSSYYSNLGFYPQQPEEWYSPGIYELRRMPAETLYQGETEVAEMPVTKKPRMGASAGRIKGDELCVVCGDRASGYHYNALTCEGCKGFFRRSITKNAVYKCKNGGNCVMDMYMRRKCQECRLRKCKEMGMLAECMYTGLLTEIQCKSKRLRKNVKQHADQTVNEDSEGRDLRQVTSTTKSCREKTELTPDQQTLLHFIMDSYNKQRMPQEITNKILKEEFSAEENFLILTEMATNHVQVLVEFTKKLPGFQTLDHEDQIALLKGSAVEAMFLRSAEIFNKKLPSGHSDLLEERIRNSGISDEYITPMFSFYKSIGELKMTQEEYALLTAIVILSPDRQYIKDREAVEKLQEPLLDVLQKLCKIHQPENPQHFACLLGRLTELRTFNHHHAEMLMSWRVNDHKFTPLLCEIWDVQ
# Sequence of Peroxisome proliferator-activated receptor gamma (Homo sapiens) (P37231 whole entry, looked up, the tested form may be a part): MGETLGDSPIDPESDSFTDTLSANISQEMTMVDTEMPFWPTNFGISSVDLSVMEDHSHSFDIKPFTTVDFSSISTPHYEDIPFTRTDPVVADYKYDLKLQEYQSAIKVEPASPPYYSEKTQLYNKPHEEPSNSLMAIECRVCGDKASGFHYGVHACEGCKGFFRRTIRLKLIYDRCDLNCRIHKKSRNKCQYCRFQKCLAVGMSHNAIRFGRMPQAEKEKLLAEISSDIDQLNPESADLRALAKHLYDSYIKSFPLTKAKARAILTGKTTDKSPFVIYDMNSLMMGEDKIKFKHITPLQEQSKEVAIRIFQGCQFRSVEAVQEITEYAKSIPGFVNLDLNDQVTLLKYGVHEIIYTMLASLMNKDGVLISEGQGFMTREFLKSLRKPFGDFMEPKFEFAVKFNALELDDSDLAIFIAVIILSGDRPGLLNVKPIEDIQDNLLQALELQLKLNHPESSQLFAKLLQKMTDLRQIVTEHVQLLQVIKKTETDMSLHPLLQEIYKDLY
# Sequence of Estrogen receptor beta (Homo sapiens) (Q92731 whole entry, looked up, the tested form may be a part): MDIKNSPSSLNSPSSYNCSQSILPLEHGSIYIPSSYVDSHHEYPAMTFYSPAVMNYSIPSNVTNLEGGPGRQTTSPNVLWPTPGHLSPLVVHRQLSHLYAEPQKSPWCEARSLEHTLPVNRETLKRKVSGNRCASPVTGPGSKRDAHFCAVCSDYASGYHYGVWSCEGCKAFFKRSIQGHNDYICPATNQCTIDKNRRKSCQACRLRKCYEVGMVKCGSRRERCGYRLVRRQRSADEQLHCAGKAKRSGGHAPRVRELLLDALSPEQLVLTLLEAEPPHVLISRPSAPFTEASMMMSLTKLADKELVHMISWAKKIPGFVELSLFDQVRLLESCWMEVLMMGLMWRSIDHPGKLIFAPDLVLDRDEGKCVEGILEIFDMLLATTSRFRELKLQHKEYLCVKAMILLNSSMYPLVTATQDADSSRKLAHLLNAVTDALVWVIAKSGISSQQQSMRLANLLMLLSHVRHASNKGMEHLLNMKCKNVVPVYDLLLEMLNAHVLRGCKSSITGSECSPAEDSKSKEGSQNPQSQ
# Sequence of Retinoic acid receptor RXR-alpha (Homo sapiens) (P19793 whole entry, looked up, the tested form may be a part): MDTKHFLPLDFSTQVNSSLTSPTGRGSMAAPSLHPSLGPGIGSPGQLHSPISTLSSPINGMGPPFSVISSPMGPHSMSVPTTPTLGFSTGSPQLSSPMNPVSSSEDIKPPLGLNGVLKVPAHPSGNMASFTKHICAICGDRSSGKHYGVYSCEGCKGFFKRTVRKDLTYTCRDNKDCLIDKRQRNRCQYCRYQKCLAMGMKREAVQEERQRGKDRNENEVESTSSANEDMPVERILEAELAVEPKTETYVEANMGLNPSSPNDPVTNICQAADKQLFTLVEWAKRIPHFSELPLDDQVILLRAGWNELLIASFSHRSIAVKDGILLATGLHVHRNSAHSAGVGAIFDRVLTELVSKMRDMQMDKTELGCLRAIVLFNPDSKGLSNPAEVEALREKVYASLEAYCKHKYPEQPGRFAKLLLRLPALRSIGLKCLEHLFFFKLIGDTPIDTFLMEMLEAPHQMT
# Sequence of human Dopamine Transporter (DAT), SLC6A3 (gene 6531) (Q01959 whole entry, looked up): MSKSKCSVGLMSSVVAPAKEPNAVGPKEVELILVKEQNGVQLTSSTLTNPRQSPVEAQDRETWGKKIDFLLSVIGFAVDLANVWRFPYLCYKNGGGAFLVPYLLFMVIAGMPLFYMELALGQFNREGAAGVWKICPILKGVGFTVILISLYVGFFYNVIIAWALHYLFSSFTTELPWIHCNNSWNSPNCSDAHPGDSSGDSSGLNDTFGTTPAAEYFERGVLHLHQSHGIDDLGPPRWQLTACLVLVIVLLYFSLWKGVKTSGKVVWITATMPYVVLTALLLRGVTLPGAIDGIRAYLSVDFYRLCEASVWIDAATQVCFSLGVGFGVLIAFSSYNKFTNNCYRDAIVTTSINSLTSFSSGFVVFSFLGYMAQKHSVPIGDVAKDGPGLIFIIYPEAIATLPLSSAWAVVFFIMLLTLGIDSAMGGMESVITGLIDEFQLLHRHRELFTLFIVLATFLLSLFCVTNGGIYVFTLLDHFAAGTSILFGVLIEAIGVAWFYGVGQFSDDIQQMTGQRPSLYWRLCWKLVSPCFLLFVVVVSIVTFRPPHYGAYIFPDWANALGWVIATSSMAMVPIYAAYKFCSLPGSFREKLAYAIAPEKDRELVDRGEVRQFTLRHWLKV
smiles,measurement,setting,value
CC(C)(c1ccc(OCC2CO2)cc1)c1ccc(OCC2CO2)cc1 (stereo unspecified),outcome,[1],inactive
same,outcome,[2],inactive
same,outcome,[3],inactive
same,outcome,[4],inactive
same,outcome,[5],inactive
same,outcome,[6],inactive
same,outcome,[7],inactive
C=CC#N,outcome,[1],inactive
same,outcome,[8],inactive
same,outcome,[3],inactive
same,outcome,[4],inactive
same,outcome,[6],inactive
same,outcome,[7],inactive
C=C(C)C(=O)[O][Sn]([CH2]CCC)([CH2]CCC)[CH2]CCC,AC50,[9],36.7 µM (active)
same,AC50,[10],19.9 µM (active)
same,AC50,[1],1.62 µM (active)
same,AC50,[11],8.9 µM (active)
same,AC50,[12],25 µM (active)
same,AC50,[13],2.82 µM (active)
same,AC50,[14],4.15 µM (active)
same,AC50,[15],4.76 µM (active)
same,AC50,[16],376 nM (active)
same,AC50,[8],9.68 µM (active)
same,outcome,[3],inactive
same,outcome,[4],inactive
same,AC50,[5],0.772 µM (active)
same,outcome,[17],inactive
same,outcome,[7],inactive
Cc1ccccc1C(=O)Nc1cccc(OC(C)C)c1,outcome,[1],inactive
same,outcome,[2],inactive
same,outcome,[3],inactive
same,outcome,[4],inactive
same,outcome,[5],inactive
same,outcome,[6],inactive
same,outcome,[7],inactive
CC(=O)[O][Hg][c]1ccccc1,AC50,[9],11.8 µM (active)
same,AC50,[13],12.4 µM (active)
same,AC50,[16],212 nM (active)
same,outcome,[2],inactive
same,outcome,[3],inactive
same,AC50,[4],4.11 µM (active)
same,AC50,[5],12 µM (active)
same,AC50,[17],0.2 µM (active)
same,outcome,[7],inactive
CCOP(=S)(OCC)Oc1nc(Cl)c(Cl)cc1Cl,outcome,[1],inactive
same,outcome,[8],inactive
same,outcome,[2],inactive
same,outcome,[3],inactive
same,outcome,[4],inactive
same,outcome,[5],inactive
same,AC50,[18],35.1 µM (active)
same,AC50,[17],76.4 µM (active)
same,AC50,[6],83.4 µM (active) and 71 µM (active)
same,outcome,[7],inactive
COc1cc(-c2ccc(N)c(OC)c2)ccc1N,AC50,[9],14.2 µM (active)
same,outcome,[1],inactive
same,outcome,[12],inactive
same,AC50,[16],10.3 µM (active) and 7.7 µM (active)
same,outcome,[6],inactive
same,outcome,[7],inactive
O=C(O)C(F)(F)C(F)(F)C(F)(F)C(F)(F)C(F)(F)C(F)(F)F,outcome,[1],inactive
same,outcome,[3],inactive
same,outcome,[18],inactive
same,outcome,[17],inactive
same,outcome,[6],inactive
same,outcome,[7],inactive
